TCR act = T cell receptor activation; AID 504894; Potency, µM (series often up to 9.22 µM), inactives show at the top dose activation of IL-2 secretion, most hits filed as activators; 330,000 tested, under 10 active; primary human leukocytes, anti-CD3, IL-2 HTRF, 48 h; also: % of control where 0% means no effect
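Primary human leukocytes incubated 48 hr with anti-CD3 beads plus compound, without co-stimulation. Secreted IL-2 measured by HTRF (europium cryptate/d2 anti-IL-2 pair, 320 nm excitation, 665 nm emission).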
Sfp PPTase inh = inhibitors of Bacillus subtilis Sfp phosphopantetheinyl transferase | Biochemical Sfp PPTase activity, qHTS | Potency, µM, without a hit: largest response in the series, negative = inhibition, actives largely listed as inhibitors | 310,000 compounds, 3.5% hits | AID 1490;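 also: the enzyme is Sfp with the accession as filed and its product quenches rhodamine fluorescence; potency is read from the fitted curve at half-maximal effect; 0% = enzyme reaction without inhibitor and -100% = no enzyme wells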
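With Hepes-Na pH 7.6 buffer containing 10 mM MgCl2, Sfp (15 nM) modified BHQ-2-YbbR (12.5 uM) using rhodamine-CoA (5 uM). Two reads 30 minutes apart at 525/598 nm yielded each well's rate.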
ClpP mod = qHTS Assay for Activators of ClpP; ATP-dependent Clp protease proteolytic subunit (Bacillus subtilis (strain 168)), P80244; purified B. subtilis ClpP, FRET peptide cleavage, 20 min; Potency, µM (series often up to 57.5 µM), inactives show at the highest dose activity change, negative = active; 340,000 compounds, 1.9% hits; active = well fitted falling curve with a large enough effect; inconclusive = small, poorly fitted or top-dose-only effect; inactive = no such curve, though single readings can be large or run the other way; also: potency is read from the fitted curve at half-maximal effect; the source files actives as falling curves though it sought activators and does not explain the sign; nearly all actives have a fitted effect of over 65% in size
Target sequence (P80244 whole entry, looked up): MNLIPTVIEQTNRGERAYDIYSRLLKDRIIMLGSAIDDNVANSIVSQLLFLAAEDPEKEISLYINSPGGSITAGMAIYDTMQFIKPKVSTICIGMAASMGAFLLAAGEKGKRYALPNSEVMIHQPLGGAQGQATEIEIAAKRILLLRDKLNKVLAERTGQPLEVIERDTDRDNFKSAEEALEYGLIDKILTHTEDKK
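Purified B. subtilis ClpP, 10 microg/mL final in Tris/HCl pH8 with KCl, BSA, glycerol and Tween-20, cleaved an Abz/nitrotyrosine-quenched decapeptide. Fluorescence (ex 320, em 430) was read at 0 and 20 min at room temperature. Delta was normalized to 5.8 microM ADEP and DMSO/no-enzyme controls.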
uPA surface inh = cell surface uPA generation inhibition. 330,000 compounds, 0.31% hits. AID 540303. Potency, µM (series often up to 38.3 µM), inactives show at the top dose activity change, negative = inhibition, most hits filed as inhibitors. cell surface uPA generation assay, qHTS; active = well fitted inhibition curve with a large enough effect; inconclusive = small, poorly fitted or top-dose-only effect; inactive = no such curve, though single readings can be large or run the other way; tested in mouse RAW 264.7 cells; also: potency is read from the fitted curve at half-maximal effect; % is scaled to controls: 0 for no effect and ±100 for the full control effect; nearly all actives have a fitted effect of over 55% in size
Numbers without * were called inactive; ? = inconclusive; / = no result shown; ! = not confirmed by another sample; [ ] = remark or other dose. Sampled rows, rich in hits. Any-hit rate of the full collection: about 4.2%. Unless noted, calls follow the shape of the dose curve; as a rule, active = well fitted curve in the direction sought with a large enough effect; inconclusive = small, poorly fitted or top-dose-only effect, or another doubt; inactive = no such curve, though single readings can be large; an effect the other way counts as inactive or inconclusive.

SMILES | TCR act | Sfp PPTase inh | ClpP mod | uPA surface inh
Cc1cc2c(NC(=O)Nc3ccc(F)cc3)cccc2nn1 | -1% | 35µM* | / | 0%
NC(=O)c1cc(N2C(=O)C=CC2=O)ccc1Cl | / | 8.9µM* | -2% | -9%
CC(=O)N1[C@H](C)C=C[C@]1(Cc1ccccc1)C(=O)NCc1cc(F)cc(C(F)(F)F)c1 | 2% | 6% | -3% | 8%
COC(=O)c1ccc([C@@H]2Nc3c(OC)ccc(C)c3[C@@H]3C=CC[C@@H]32)cc1 | / | / | -6% | /
CCn1c(SCC(=O)Nc2cccc(C)c2)nc2nc3c(cc2c1=O)COC(C)(C)C3 | -2% | -1% | 1% | 2%
COCOc1cc(O)c(C(=O)/C=C/c2ccccc2)c(OCOC)c1 | 1% | / | 4% | 10µM*
N#Cc1cnc(NN)nc1 | 5% | 6.3µM* | -12% | 0%
Cc1ccc(-c2cc(C(=O)Nc3ccc(SC(F)F)cc3)no2)cc1F | / | / | -3% | /
CCOc1ccc(/C(CCC(=O)O)=N/NC(=S)NC(C)C)cc1 | 3% | 35µM* | 0% | -5%
Cc1cc(N2CCCCCC2)n2nc(C)c(-c3ccccc3)c2n1 | 4% | -8% | 3% | 2%
CC1Cc2c(COc3ccccc3)nc3c(c2CO1)CN(CCOc1ccccc1)CC3 (stereo not given) | / | 26% | / | /
COc1ccc(N=C2C(=Nc3ccc(OC)cc3)N(c3ccc(OC)cc3)C(=S)N2C(=O)c2ccc(OC)cc2)cc1 | -2%[46.1 µM] | -25% | -2% | 2%
Cc1ccc(S(=O)(=O)N2CCCC2)cc1C(=O)NCc1ccccc1CN1CCCC1 | 4% | / | -1% | 7%
Nc1ncnc2c1nc(Sc1ccc(Cl)cc1)n2[C@H]1OC2COP(=O)(O)O[C@H]2[C@@H]1O (stereo not given in full) | / | / | 0% | /
CCC1CSC(=Nc2ccc(C)cc2)N1C(=O)CN1C(=O)NC2(CCCC2)C1=O (stereo not given) | 1% | 0% | 0% | 8.9µM*
COc1ccc(CNC(=O)C(CC(C)C)NS(=O)(=O)c2ccc3c(c2)oc(=O)n3C)cc1 (stereo not given) | / | / | -25% | /
Cc1ncc(CO)c(/C=N/NC(=O)c2cc3c(s2)CCCC3)c1O | -6% | 3% | -24% | 6.3µM*
O=S(=O)(CC(CN1CCCCC1)N1CCCCC1)c1ccccc1 (stereo not given) | 9% | -10% | 1% | 8.9µM*
S=c1[nH]nc(-c2ccco2)n1/N=C/C(Cl)=C/c1ccccc1 | -10% | ? | / | -13%
CC(C(=O)NC1CCCC1)N(C(=O)c1ccc(-c2ccccc2)[nH]1)c1ccccc1F (stereo not given) | 4% | 2% | 32µM* | /
Cc1ccc(Sc2cnn(-c3ccccc3)c(=O)c2Cl)cc1 | 2% | -10% | -2% | -15%
FC(F)(F)c1ccccc1NC(=S)Nn1cnnc1 | 1% | 20µM* | -1% | -9%
Cc1ccc(OCC(=O)N/N=C/C=C/c2ccco2)cc1 | -1% | 35µM* | 1% | -4%
C=CCn1c(-c2ccccc2)n[nH]c1=S | -6%[46.1 µM] | 5µM* | -4% | 0%
CCN(CC)C(=O)CSc1nc2cc3c(cc2c(=O)n1Cc1ccc(C(=O)NCCc2ccc(OC)c(OC)c2)cc1)OCO3 | / | / | -1% | /
SMILES | TCR act | Sfp PPTase inh | ClpP mod | uPA surface inh
CCCN1CCN(c2ncnc3sc(C(=O)Nc4ccc(N(CC)CC)cc4C)c(C)c23)CC1 | / | / | -1% | /
CNC(=O)c1c(NC(=O)c2ccco2)sc2c1CCCC2 | -1% | -8% | -7% | -2%
Cc1oc(=O)c(NC(=O)c2cccc(Cl)c2)cc1C(=O)c1ccccc1 | 3% | 8.9µM* | -2% | -11%
CCC(=O)N(CC)C1=C(O)c2ccccc2C(=O)C1=O | -4% | 11µM* | 3% | 0%
Cc1c(-c2nsc(NC(=O)c3ccc(Cl)cc3)n2)nnn1-c1ccc(C(C)C)cc1 | / | / | 25µM* | /
CCOC(=O)c1c(NC(=O)C2C3C=CC(CC3)C2C(=O)O)sc(C)c1C (stereo not given) | -3%[46.1 µM] | 10% | 28µM* | 2%
COc1ccccc1N1CCN(Cc2cc(=O)c(OCC(=O)Nc3ccccc3)co2)CC1 | -2% | / | 25µM* | -1%
O=C1Nc2ccccc2C(=O)C1(Cl)Cc1ccccc1 (stereo not given) | -6% | 18µM* | -15% | -5%
Cc1cccc(C)c1NC(=O)C(c1ccc(C(F)(F)F)cc1)n1c(=O)c(-c2cc3ccccc3[nH]2)nc2ccccc21 (stereo not given) | / | / | 18% | /
CCN(Cc1ccccc1)S(=O)(=O)c1ccc(C(=O)N(CCCN(C)C)c2nc3cc4c(cc3s2)OCO4)cc1 | 3% | 56µM* | 0% | -13%
O=C(NCc1ccccc1C(F)(F)F)C1CCC(=O)N(CCCc2ccccc2)C1 (stereo not given) | / | 1% | 0% | -4%
